Assay outcomes as filed in PubChem.
HPGD block – inhibitors of human 15-hydroxyprostaglandin dehydrogenase (HPGD). purified HPGD, NADH fluorescence kinetic, PGE2 substrate. P15428. 150,000 compounds, 4.3% hits. Potency, µM, without a hit: top-dose activity change, negative = inhibition, most hits filed as inhibitors; note: potency is the fitted concentration of half-maximal effect
Target sequence (P15428 whole entry, looked up): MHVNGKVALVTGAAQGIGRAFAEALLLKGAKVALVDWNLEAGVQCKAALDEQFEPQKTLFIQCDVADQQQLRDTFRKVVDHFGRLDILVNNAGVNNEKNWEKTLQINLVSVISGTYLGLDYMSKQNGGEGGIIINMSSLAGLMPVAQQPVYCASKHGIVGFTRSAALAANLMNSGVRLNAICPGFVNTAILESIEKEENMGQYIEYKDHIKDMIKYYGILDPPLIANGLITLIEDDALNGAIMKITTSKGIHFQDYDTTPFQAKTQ
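NADH formation kinetics: reaction with 30 uM PGE2 and 1 mM NAD+ (final), 20 nM enzyme, Tris-HCl pH 8 with Tween 20, after 15 min compound preincubation at room temperature. Fluorescence change, last versus first of five reads.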
Lamin A splicing – modulators of lamin A splicing; HeLa LMNA splicing GFP/RFP minigene ratio, 48 h; 200,000 compounds, 0.01% hits; AID 1487; Potency, µM (top dose mostly 46.1 µM), for the others: top-dose ratio change, negative = inhibition, hits mostly inhibitors; active = well fitted inhibition curve with a large enough effect in the signal ratio, with a control signal flat, not every such curve was filed as active; inconclusive = small, poorly fitted or top-dose-only effect, or effect the other way, or a change in a side signal; the % refers to the signal ratio; note: potency is the fitted concentration of half-maximal effect
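S3 HeLa stable clones carrying a lamin A-EGFP splicing minigene plus DsRed2 were seeded at 600 cells/well in Opti-MEM with 2% FBS, pin-dosed and incubated 48 h at 37°C. Acumen cytometry (488 nm) gave the GFP/RFP total-intensity ratio.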
KinaseGlo FLuc – counter-screen: inhibitors of Kinase-Glo firefly luciferase. Potency, µM (titrated, usually from 38.3 µM), for inactives: at the top dose activity change, negative = inhibition, usual class: inhibitors. 200,000 compounds, 0.28% hits. AID 1379. Kinase-Glo luciferase, ATP luminescence, 8 min. Q27757; active = well fitted inhibition curve with a large enough effect; inconclusive = small, poorly fitted or top-dose-only effect; note: potency is the fitted concentration of half-maximal effect; nearly all actives have a fitted effect of over 60% in size
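Substrate mix (final 50 mM imidazole pH 7.2, 50 mM KCl, 7 mM MgCl2, 10 uM ATP, 0.01% Tween 20, 0.05% BSA) plus pin-tool compound, then Kinase-Glo detection mix; 8 min ambient, luminescence read.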
PNC inhibitor – perinucleolar compartment assembly inhibition; PC3M PTB-GFP, PNC prevalence imaging, 16 h; hits give low values; activity change (PNC), negative = inhibition, % at 10 µM; 140,000 compounds, 3.1% hits; AID 2417;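 active = readout at or below -70, meaning at least 70% loss of cells showing the perinucleolar compartment, a nuclear body marking cancer cells; inconclusive = readout between -30 and a set limit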;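 note: plate controls were DMSO wells for no effect and camptothecin positive control wells for full effect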
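Compounds are pinned in duplicate onto adhered PC3M cells stably expressing GFP-tagged PTB and incubated 16 h at 37 C. Cells are then fixed, nuclei stained with Hoechst, and PNC-positive cells counted.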
IMPase cell inh – membrane-permeable compound that blocks inositol monophosphatase. CHO-M1 cells, IP1 accumulation, HTRF TR-FRET ratio. inhibition (IP1 accumulation), % at 46.1 µM. 120,000 tested, under 10 active. P97697; active = well fitted curve in the direction sought with a large enough effect in the signal ratio, not every such curve was filed as active; inconclusive = small, poorly fitted or top-dose-only effect, or a change in a side signal; inactive = no such curve, though single readings can be large or run the other way; the % refers to the signal ratio;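 note: cells stimulated with carbachol in lithium chloride buffer; plate controls were DMSO basal wells for no effect and reference inhibitor wells for full effect; higher means more IMPase inhibition seen as more IP1 and lower FRET ratio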
Target sequence (P97697 whole entry, looked up): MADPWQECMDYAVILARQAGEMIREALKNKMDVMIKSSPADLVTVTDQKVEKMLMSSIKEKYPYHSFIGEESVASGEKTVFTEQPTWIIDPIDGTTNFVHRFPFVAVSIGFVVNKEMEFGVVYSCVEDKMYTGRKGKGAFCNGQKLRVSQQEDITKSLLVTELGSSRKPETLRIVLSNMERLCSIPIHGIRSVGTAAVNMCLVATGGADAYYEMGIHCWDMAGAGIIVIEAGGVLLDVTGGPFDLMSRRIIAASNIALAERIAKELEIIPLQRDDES
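Cellular IMPase inhibition is scored as a rise in cytosolic IP1, detected by competitive TR-FRET between d2-labelled IP1 and a europium anti-IP1 antibody. M1-expressing CHO cells were stimulated with carbachol for 30 min at 37C, with lithium (50 mM LiCl) present in the buffer.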
ALDH1A1 block – inhibitors of human aldehyde dehydrogenase 1A1. Potency, µM (titrated, usually from 75.3 µM), for the others: top-dose activity, negative = inhibition, hits mostly inhibitors. P00352. Purified ALDH1A1, NADH fluorescence, propionaldehyde substrate. 220,000 compounds, 7.3% hits;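 note: potency is the fitted concentration of half-maximal effect; plate controls were no enzyme wells and a reference inhibitor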
* = called active by the depositor; ? = inconclusive; . = no result given; [ ] = dose if it differs, or a comment. Hits are enriched below; roughly 10% of the tested compounds scored in any of these assays. Unless noted, calls come from the whole dose curve; as a rule, active = well fitted inhibition curve with a large enough effect (not every such curve was filed as active); inconclusive = small, poorly fitted or top-dose-only effect, or another doubt; inactive = no such curve, though single readings can be large or run the other way. Unless noted, % is set by controls: 0 for no effect and ±100 for the full control effect.

SMILES	HPGD block	Lamin A splicing	KinaseGlo FLuc	PNC inhibitor	IMPase cell inh	ALDH1A1 block
COc1ccc(OCc2ccc(C(=O)N3CCOCC3)cc2)cc1	7.9µM*	-16%	-19%	5	8	-6%
CCn1c(COc2ccccc2)nnc1SCC(=O)C(C)(C)C	-7%	?	-1%	-97*	1	?
O=Cc1cn(-c2ccccc2)nc1-c1ccc2c(c1)OCCO2	-13%	?	2%	?	-7	18µM*
O=C1CCSc2ccc(Cl)cc2N1Cc1ccccc1	-4%	5%	0%	0	4	2%
S=C(NCc1ccccc1)N1CCn2cccc2C1c1cccnc1 (stereo not given)	.	.	-3%	.	.	3.5µM*
Cc1ccc(C(O)(C(=O)NN(C(=O)c2ccccc2)c2ccccc2)c2ccc(C)cc2)cc1	0%	-20%	2%	13	4	4%
CC(=O)Cc1nsc(NC(=O)c2ccc(-c3ccccc3Cl)o2)n1	?	?	-1%	23	8	?
N#Cc1ccccc1NC(=O)CNc1ccccc1N1CCCCC1	-12%	2%	-2%	11	7	32µM*
COc1ccc(OC)c(C2C(C(C)=O)=C(O)C(=O)N2c2ccc(F)cc2)c1 (stereo not given)	-14%	-5%	17%	-14	-13	?
C=CCOC(=O)C(C(=O)CC)C(NC(=O)OC)c1ccc(F)cc1 (stereo not given)	.	.	.	.	.	16%[13.5 µM]
O=C1/C(=N/n2cnnc2)c2ccccc2N1Cc1ccccc1	-19%	21%	5%	-13	4	0.089µM*
O=C(CN1CCOCC1)N1CCc2ccccc2C(c2ccccc2)C1 (stereo not given)	-13%	?	1%	24	1	14µM*
O=C(c1cccc(F)c1)N1CCC(c2nc3ccccc3s2)CC1	.	.	3%	.	.	-18%
COc1ccc(NC(=O)c2sc3nc(C)c(C(=O)Nc4ccc(C)cc4C)c(-c4cccs4)c3c2N)cc1	.	.	.	.	1	.
COc1ccc(C=O)cc1OC(=O)C1(C)Cc2ccccc2C(=O)O1 (stereo not given)	.	.	2%	.	.	5µM*
COc1ccccc1NC(=O)c1c(C)cc(C)nc1SCC(=O)c1ccc(Cl)cc1	.	-6%[46 µM]	.	.	.	.
CCCNC(=O)c1ccc2c(c1)ncn2-c1ccccc1OC	18µM*	-13%	-2%	?	-4	2%
COc1ccc(Nc2nc(N/N=C/c3ccc(N(C)C)cc3)nc(C)c2[N+](=O)[O-])cc1	-10%	-9%	-3%	-9	.	7.9µM*
CSc1ccc(C(=O)C2CCCN(C(=O)c3cccnc3SC)C2)cc1 (stereo not given)	.	27%[46 µM]	-4%	.	.	-69%
CC(C)NC(=O)N1CC[C@@]2(CCCN(C(=O)c3csnn3)C2)C1	-5%	.	-3%	.	.	-4%
c1ccc([C@H]2NCCc3c2[nH]c2ccccc32)cc1	.	.	.	.	.	1%[13.5 µM]
O=C(CSCc1ccco1)NC1CCCC1	28µM*	3%	-9%	?	.	?
Cc1cc(C(=O)CN2C(=O)NC(CC(C)C)C2=O)c(C)n1-c1ccccc1F (stereo not given)	.	-2%[46 µM]	6%	.	.	6.3µM*
COc1ccc(-n2cc(-c3ccccc3)nc2SCC(=O)Nc2ccccc2)cc1Cl	.	-4%[46 µM]	.	.	.	.
Clc1cc(Cl)c2nc(N3CCCCC3)sc2c1	22µM*	-7%	-8%	3	5	22µM*
SMILES	HPGD block	Lamin A splicing	KinaseGlo FLuc	PNC inhibitor	IMPase cell inh	ALDH1A1 block
CC(=O)Nc1ccc(N2CCCCC2)c(C(=O)Nc2cccc(C)c2)c1	-9%	-2%	1%	-3	3	11µM*
Cn1c(N)c(C(=O)COC(=O)c2ccc(Cl)c(S(=O)(=O)N3CCCCC3)c2)c(=O)n(C)c1=O	16µM*	-9%	0%	67	.	9%
CC(C)CN=C(N)N=C(N)N	-3%	.	-3%[7.66 µM]	.	.	9%[13.5 µM]
CCc1ccc(C(=O)CSc2nc3cc(S(=O)(=O)N4CCOCC4)ccc3n2CC)cc1	-23%	?	4%	?	14	28µM*
Cc1cc(C(=O)N[C@H](c2ccccc2)[C@@]2(C)C[C@@H]2[C@@H](C)C(=O)Nc2ccc3ccccc3c2)n(C)n1	-8%	?	4%	49	.	16µM*
Cc1cc(C)c2c(N)c(C(=O)NCc3ccco3)sc2n1	?	4%	-1%	-98*	-5	?
O=C1CC(Nc2ccccc2)C(=O)N1c1ccc(N2CCOCC2)cc1 (stereo not given)	-14%	1%	5%	-104*	1	?
COc1cccc(Cn2c(=O)cnc3cnc(OCc4ccccc4)nc32)c1	.	2%	.	.	.	-2%
CCn1c(CNc2ccc(F)cc2)nnc1SCC(=O)Nc1ccc(OC)cc1OC	.	1%	.	?	9	14µM*
COc1cccc(CNC(=O)CN2C(=O)CSc3c2c(C)nn3-c2ccccc2)c1OC	.	10%[46 µM]	.	.	.	.
COc1ccccc1Nc1ccc([N+](=O)[O-])cc1N	-11%	-7%	0%	9	.	-8%
COCCCNCC#CCOc1ccc(OC)cc1	.	?	2%	.	.	8.9µM*
COc1ccc2c(c1)CCc1c(C(=O)NCc3ccc(F)cc3)noc1-2	1%	-10%	0%	33	9	1%
CCn1c(C)c(C(C)=O)c(N2CCN(c3ccccn3)CC2)nc1=S	-5%	-1%	11%	6	3	7%
O=C(NCc1ccc(Cl)cc1)c1cccc(NC(=O)c2ccccc2)c1	?	-25%	-2%	-100*	.	-6%
COC(=O)C1CCN(C(=O)/C=C/c2ccccc2)CC1	-3%	-2%	-1%	-114*	.	-5%
CC(C)NC(=O)N1CCCC2(CCN(C(=O)c3csnn3)CC2)C1	-2%	.	-4%	.	.	5%
N#Cc1c(/N=C\c2ccc(O)c([N+](=O)[O-])c2)sc2c1CCCC2	.	.	1%	.	.	2.5µM*
CC(=O)OC[C@@]12C(=O)[C@@H](O)[C@@H](C)[C@]3(C[C@@H](c4ccoc4)O[C@@H]3OC(C)=O)[C@H]1CCC[C@]21CO1	-4%	.	-1%	.	.	13%
CCN(CC)c1cc2c(cc1F)c(=O)c(S(=O)(=O)c1ccc(OC)cc1)cn2CC	.	-2%[46 µM]	.	.	.	.
CCOC(=O)C1=C(c2ccccc2)N2CCS(=O)(=O)N=C2S1	-6%	-2%	-1%	-83*	-3	7%
Cc1ccc(S(=O)(=O)N2CCCOC2CNC(=O)C(=O)NCc2cccs2)cc1 (stereo not given)	-7%	0%	1%	-9	.	11µM*
